Data on twelve molecules can be found in PubChem BioAssay AID1053122 (Broad Institute, 2014).

SMILES strings stand for the structures. Potency and affinity values are given separately. A number with no mark means an inactive call.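 Rule for the calls: active = CTGF level falls with dose and the fitted half-maximal dose is at most twice the top valid dose; inconclusive = flat fit with 30 to 70% drop, or a poor fit; inactive = the rest.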

The assay can be described thus: CTGF mRNA reduction in DLD1 cells – cell-based, DLD1 colon cancer, RT-qPCR, cherry-pick, dose response (AID 1053122). The note with it: DLD1 CTGF mRNA (YAP1 pathway), 24 h; series mostly up to 26 µM; CTGF expression fold change (lower = inhibition): at the top concentration.
Regarding `COc1cccc(-c2ccc([C@H]3[C@H](CO)N4CCCCN(C(=O)Cc5ccncc5)C[C@@H]34)cc2)c1`, the “CTGF expression fold change (lower = inhibition)” value is 0.94 unspecified. The result for `O=C(Cc1ccncc1)N1CCCCN2[C@H](CO)[C@H](c3ccc(C#Cc4ccccc4F)cc3)[C@H]2C1` reads 1.23 unspecified.

With `COc1cccc(-c2ccc([C@@H]3[C@@H](CO)N4CCCCN(C(=O)Cc5ccncc5)C[C@H]34)cc2)c1`, the “CTGF expression fold change (lower = inhibition)” value was 0.988 unspecified.

Take `O=C(Cc1ccncc1)N1CCCCN2[C@@H](CO)[C@@H](c3ccc(C#Cc4ccccc4F)cc3)[C@@H]2C1`: the “CTGF expression fold change (lower = inhibition)” value is 0.834 unspecified [at 23.5 µM]. In the case of `O=C(Cc1ccncc1)N1CCCCN2[C@H](C1)[C@@H](c1ccc(C#Cc3ccccc3F)cc1)[C@@H]2CO`, the “CTGF expression fold change (lower = inhibition)” value was 0.741 unspecified. Consider `COc1cccc(-c2ccc([C@@H]3[C@H](CO)N4CCCCN(C(=O)Cc5ccncc5)C[C@@H]34)cc2)c1`, for which the “CTGF expression fold change (lower = inhibition)” value was 0.779 unspecified. `O=C(Cc1ccncc1)N1CCCCN2[C@H](CO)[C@@H](c3ccc(C#Cc4ccccc4F)cc3)[C@@H]2C1`: the “CTGF expression fold change (lower = inhibition)” value is 0.409 unspecified.

On to `COc1cccc(-c2ccc([C@H]3[C@@H](CO)N4CCCCN(C(=O)Cc5ccncc5)C[C@H]34)cc2)c1`, for which the “CTGF expression fold change (lower = inhibition)” value was 1.61 unspecified. The result for `COc1cccc(-c2ccc([C@H]3[C@@H](CO)N4CCCCN(C(=O)Cc5ccncc5)C[C@@H]34)cc2)c1` reads 0.966 unspecified; that for `O=C(Cc1ccncc1)N1CCCCN2[C@H](CO)[C@@H](c3ccc(C#Cc4ccccc4F)cc3)[C@H]2C1`, 0.661 unspecified; that for `COc1cccc(-c2ccc([C@@H]3[C@H]4CN(C(=O)Cc5ccncc5)CCCCN4[C@H]3CO)cc2)c1`, 1.38 unspecified.

In the case of `COc1cccc(-c2ccc([C@@H]3[C@@H](CO)N4CCCCN(C(=O)Cc5ccncc5)C[C@@H]34)cc2)c1`, the “CTGF expression fold change (lower = inhibition)” value is 0.867 unspecified.
